In PubChem BioAssay AID2081 (NMMLSC, 2009):
A number with no mark means an inactive call. How the calls were made is not given here.

The molecules below were run against Bcl-2-like protein 2 (Homo sapiens) (UniProt Q92843) (assay: inhibitors of Bim binding to Bcl-W, confirmation, biochemical, multiplexed, bead-based flow cytometry, HTS hits (AID 2081)). Details: Bim-Bcl-W binding displacement; series mostly up to 100 µM; inhibition of binding: at the top concentration.
Chain of Bcl-2-like protein 2 (Homo sapiens) (Q92843 whole entry, looked up): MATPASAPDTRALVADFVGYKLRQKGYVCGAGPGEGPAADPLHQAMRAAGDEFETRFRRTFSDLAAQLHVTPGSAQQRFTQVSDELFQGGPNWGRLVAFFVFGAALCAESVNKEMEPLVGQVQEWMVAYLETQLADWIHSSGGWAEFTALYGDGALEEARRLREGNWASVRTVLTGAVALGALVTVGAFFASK

SMILES | inhibition of binding
O=C1C(Cl)=C(N2CCN(c3ccccc3[N+](=O)[O-])CC2)C(=O)c2ccccc21 | 34.6
Cc1ccc(-c2nc3c(c(=O)[nH]c(=O)n3Cc3ccccc3)n2C)o1 | 28.9
O=c1c2c(n3nnnc3n1Cc1ccccc1)-c1ccccc1CC21CCCC1 | 6.66
Cc1ccc(-c2cc(-c3ccc(C)o3)nc(N)c2C#N)cc1 | 7.17
CNC(CC(=O)c1ccc([N+](=O)[O-])cc1)C(Cl)(Cl)Cl (stereo unspecified) | 8.23
COc1ccccc1-n1c(-c2ccccc2)c[nH]c1=S | 6.68
Cc1ccc(-c2cc(C(=O)Nc3nccs3)c3ccccc3n2)o1 | 7.16
Cc1cc(-c2cc(-c3ccc(Cl)cc3)nc(N)c2C#N)co1 | 9.15
COc1ccc(N2C(=O)C(Cl)=C(NC3C(=O)N(c4ccccc4)N(C)C3C)C2=O)cc1 (stereo unspecified) | 3.21
C=CS(=O)(=O)c1sc(Cl)c(N2CCOCC2)c1[N+](=O)[O-] | 19.6
O=C1/C(=C\c2ccco2)NC(=S)N1c1ccccc1 | 12.3
O=[N+]([O-])c1c(NCCCO)cc(Sc2nc3ccccc3s2)c2nonc12 | 6.04
S=c1[nH]cc(-c2ccccc2)n1-c1ccccc1 | -0.382
CCN1C(=O)/C(=C\C=C2/C=CC=CN2CC)SC1=S | 5.54
CC(=O)Nc1ccc(-n2cc(-c3ccccc3)[nH]c2=S)cc1 | -1.83
COc1cc(CNc2ccc3[nH]c(=O)[nH]c3c2)cc(Br)c1OCC(=O)NC(C)(C)C | 12.4
O=C1c2ccccc2C(=O)N1CN(C(=O)COc1ccc(Cl)cc1Cl)c1cccc(F)c1 | -1.52
O=C(Nc1nnc(COc2ccc(Cl)cc2)s1)c1ccco1 | -0.607
CCN(CC)c1ccc(NC(=O)c2ccccc2Br)cc1S(=O)(=O)Nc1ccccc1OC | -5.26
CCN(CC)c1ccc(NC(=O)COc2ccccc2C)cc1S(=O)(=O)Nc1ccccc1OC | -2.83
CN(CCO)c1cc(Sc2nc3ccccc3s2)c2nonc2c1[N+](=O)[O-] | 4.07
CCN(CC)c1ccc(NC(=O)c2ccccc2F)cc1S(=O)(=O)Nc1ccccc1OC | -6.03
Cc1ccc(C=NNC(=O)CSc2nnc(-c3ccc(Cl)cc3)n2-c2ccccc2)o1 | 8.75
Cc1ccc(-c2cc(-c3ccc(F)cc3)c(C#N)c(N)n2)o1 | 7.5
COc1ccc(N2C(=O)C(Cl)=C(Oc3cccc(OC)c3)C2=O)cc1 | -0.374
CCN(CC)C(=O)COC(=O)c1cc(-c2ccco2)nc2ccccc12 | 8.46
